From the supplement of paper PMC10105736
A number with no mark means an inactive call.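 Rule for the calls: active = MAPPIT score above the 99th percentile of random reference set scores in the same batch; inactive = at or below it.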

Columns and labels:
Assay in all cases: MAPPIT interaction score (arbitrary units); higher = stronger binary interaction signal, active = hit call of the paper
CG14563 = settings: pair source set: RRS
CG17162 = settings: MAPPIT configuration: N-C; pair source set: screen_3
Dlc90F = settings: MAPPIT configuration: N-N; pair source set: Lit-BS-16
CG14764 = settings: MAPPIT configuration: N-N; pair source set: Curagen_low_conf
CG6933 = settings: MAPPIT configuration: N-N; pair source set: Lit-BS-16
CG14074 = settings: MAPPIT configuration: N-N; pair source set: screen_1
GstO3 = settings: MAPPIT configuration: N-N; pair source set: DPIM
CG1416 = settings: MAPPIT configuration: N-N; pair source set: DPIM
CG14190 = settings: pair source set: RRS
CG42512 = settings: pair source set: RRS
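Note: HEK293T cells with Epo stimulation, STAT-responsive firefly luciferase reporter, fold induction versus unstimulated cells divided by the larger fold induction of two negative controls lacking either bait or prey.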

B1: Mettl2 (protein)
chain: MLTTSSSTMLGKYGWQILRRLASKSWEHTRQRKKPSGAGSRVLTDAREVFEFNAWDHVQWDEEQELAAKAAVAKNSTSKMEAEQKERFQTDAPKFWDSFYGIHDNRFFKDRHWLFTEFPELAPLAADSAVLQPRSIFELGCGVGNTILPLLQYSSEPQLKVFGCDFSARAIEILRSQRQFDEKRCEVFVMDATLDHWQVPFEENSQDIIVMIFVLSAIEPKKMQRVLDNCYRYLRPGGLLLFRDYGRYDLAQLRFKSGKCMEDNFYVRGDGTMVYFFTEEELRGMMTQAGLQEEQLIVDRRLQVNRCRGLKMYRVWIQTKFRKPL
CG14563; MAPPIT configuration: N-C
  MAPPIT interaction score: 0.238
CG14563; MAPPIT configuration: N-N
  MAPPIT interaction score: -0.0268
CG17162
  MAPPIT interaction score: 1.73
Dlc90F
  MAPPIT interaction score: 0.581

B2: cad (protein)
chain: MVSHYYNTLPYTQKHSAANLAYASAAGQPWNWTPNYHHTPPNHQFLGDVDSSHAAHHAAAAHQMYYNSHHMFHSAAAASAGEWHSPASSTADNFVQNVPTSAHQLMQQHHHHHAHASSSSASSGSSSSGGAPGAPQLNETNSSIGVGGAGGGGGVGGATDGGPGSAPPNHQQHIAEGLPSPPITVSGSEISSPGAPTSASSPHHHLAHHLSAVANNNNNNNNNNNSPSTHNNNNNNNSVSNNNRTSPSKPPYFDWMKKPAYPAQPQPGKTRTKDKYRVVYTDFQRLELEKEYCTSRYITIRRKSELAQTLSLSERQVKIWFQNRRAKERKQNKKGSDPNVMGVGVQHADYSQLLDAKAKLEPGLHLSHSLAHSMNPMAAMNIPAMRLHPHLAAHSHSLAAVAAHSHQLQQQHSAQMSAAAAVGTLSM
CG14764
  MAPPIT interaction score: -0.0445
CG6933
  MAPPIT interaction score: -0.219

B3: PI31 (protein)
chain: MESGSTAKTGDFFYGWDLLYKTVKADVSKKSDLLIALVHFLLTKHYNFRCVGVGDDKTLPEEEGSELLPDSWNDDDTKYSLRYVHDKMLYLLLGHITEGSLLINLLDINTKKVSNICVEPETLVPEVKGGITTIMPSASEIVERYRRELLDPVFTGNSREVTTQTTNSPRPIGSDPDPLRIGEPRRGGSFIPSAFEPRPFGFPDVGRGDLDPLGRGGHGNLFSFPSRPNMGPGPVPRFDPFNPLNPNRPGQGGINPDHMRPPDWNPDYYM
CG14074
  MAPPIT interaction score: -0.274
GstO3
  MAPPIT interaction score: 0.447

B4: M6 (protein)
chain: MSKVKNLLAKMLQRFGKNSSQADSQRYDSLEEIAQNQANERMLRATQVGLEEHLVICLETEAGSFYWHSQ
CG1416
  MAPPIT interaction score: -0.155

B5: tut (protein)
chain: MDFESKYCTSQVNGTITITTRKVLDENLKSLLDEGKGELFLSCIPRNHSCSPRWIVEVASELGEVYIMRYKIDFSGNSRGYAYLQYINVDLKESAMQYLPMRFRQLCMCLRVEPSTNNRELVLKNVESSLRPWQVYQEMLKIHPFTIVRVYEYQLDQFFYIFEYRNNDSAASAHQRVRNSIRKFGEHAHISWLTAENILSRASGSFCFQREVSQNRTRRVPPRQKGCFKF
CG14190; MAPPIT configuration: N-C
  MAPPIT interaction score: 0.351
CG14190; MAPPIT configuration: N-N
  MAPPIT interaction score: -0.511
CG42512; MAPPIT configuration: N-C
  MAPPIT interaction score: -0.391
CG42512; MAPPIT configuration: N-N
  MAPPIT interaction score: 0.0427
